An excerpt weighted towards active compounds, which were near 3.5% of everything screened.
Pf apPOL inh: Pf-apPOL DNA polymerase inhibition. Recombinant Pf-apPOL, molecular beacon fluorescence, 1.5 h. inhibition, % at 10 µM. hit rate 0.25% among 210,000. AID 1794808
mHTT CaM bind: inhibitors of human mutant huntingtin-calmodulin interaction; P42858; AlphaScreen His-mHTT/GST-CaM binding, luminescence; inhibition, % at 15 µM; hit rate 3.6% among 190,000; AID 1671202;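 further: 0% = both proteins with DMSO and 100% = one protein alone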
Starred values were filed as active, the others as inactive; / = no result given. No stated cut-off is given here; in the data, active means inhibition above about 50%; inactive means the rest.

SMILES	Pf apPOL inh	mHTT CaM bind
Cc1ccc2cc3cc(C(=O)Nc4ccccc4C)oc3nc2c1	-2.9	-3.0
Cc1ccc(S(=O)(=O)NCC(O)Cn2c3ccccc3c3ccccc32)cc1 (configuration not stated)	12.7	28.0
CC(=O)c1ccc(NC2=C(N3CCCCC3)C(=O)c3ccccc3C2=O)cc1	-12.5	14.0
COc1cc(C=C2C(=O)c3ccccc3C2=O)ccc1OCc1ccc(C(=O)O)cc1	3.4	6.0
N#CCOc1nc(-c2ccccc2)cc(-c2ccco2)c1C#N	0.4	/
COC(=O)CCCn1cc(CN2CC(N3CC=CC3)CS2(=O)=O)nn1 (configuration not stated)	1.1	-6.2
COc1ccc(Br)cc1CNC(=O)CN1N=C(c2ccc(Cl)cc2)CCC1=O	-13.8	52.0*
COc1cc(C2C=C(c3cccc(Br)c3)Nc3ncnn32)cc(OC)c1OC (configuration not stated)	-8.7	100.0*
O=S(=O)(c1ccccc1)c1nc(-c2ccccc2F)oc1N1CCCCC1	-0.2	-3.0
COC(=O)c1c(NC(=O)c2cc(C)no2)sc(C)c1C	-3.5	-16.7
CC(=O)c1cccc(NC(=O)c2ccc(C(=O)c3ccccc3)cc2)c1	2.1	4.1
O=[N+]([O-])c1ccc(N2N=C(c3ccc(O)cc3)CC2c2ccc(F)cc2)cc1 (configuration not stated)	-6.0	98.0*
Fc1ccc(N2Cc3ccccc3C2)cc1	/	-6.5
Fc1ccc(-c2ccc(CNCc3ccco3)o2)cc1	-1.7	8.9
Cc1nc2c(C(=O)O)c[nH]n2c(=O)c1Cc1ccc(Cl)cc1	35.0	-4.0
CCCN(C)Cc1nc2nc(C)cc(N3CCCCCC3)n2n1	-6.7	18.6
CCCn1c(C(=O)NCc2ccccn2)cc2sc(Br)cc21	-7.8	72.0*
Cc1cc(C)cc(-n2cc3c(c2-c2ccccc2)c(=O)n(C)c(=O)n3C)c1	83.4*	36.0
Cc1ccc([C@H]2C[C@@H](n3cc(C4CC4)nn3)[C@H](O)CN2Cc2cccs2)cc1	-1.2	31.9
Cc1ccc(O)c(NC(=O)CSc2n[nH]c(C)c2[N+](=O)[O-])c1	11.1	13.0
Cc1cc(Oc2ccc([N+](=O)[O-])cc2)nc(-n2nc(C)cc2C)n1	1.9	4.2
COc1cccc(C(=O)Nc2ccc(-n3nncc3-c3ccc(Br)cc3)cc2)c1	-0.1	12.0
OCCn1c(-c2ccc(F)cc2)csc1=Nc1ccc(F)cc1	-2.1	44.0
N#CC1=C(S)NC(O)(c2ccccc2)C([n+]2cccc3cc(Cl)ccc32)C1c1cccnc1 (configuration not stated)	-3.7	59.0*
Cc1cc(O)c2c(c1)C(=O)c1cc(O)cc(O)c1C2=O	-67.6	/
SMILES	Pf apPOL inh	mHTT CaM bind
COc1ccc(-n2c(C)cc(CN)c2C)cc1	-0.6	63.8*
O=C(O)C(Br)C(Br)c1ccc([N+](=O)[O-])cc1 (configuration not stated)	1.7	-4.0
COc1cccc(C2CC(=O)C3=C(C2)Nc2ccccc2NC3c2ccc(C(F)(F)F)cc2)c1 (configuration not stated)	-13.0	53.0*
COc1ccc(N=c2scc(-c3ccc(OC)cc3)n2CCN2CCOCC2)cc1	3.1	36.0
CC(C)(C)c1cc(C(=O)NC2CCCCC2)nc2ccnn12	-1.0	-22.7
C[C@H](c1ccccc1)N1C[C@H](COCc2ccccc2)Oc2cc(N3CC[C@H](O)C3)ccc2S1(=O)=O	-4.2	72.0*
Cc1ccc2ncn(C3CCN(S(=O)(=O)Cc4ccccc4)CC3)c(=O)c2c1	1.9	1.8
Cc1cc2c3c(c1)C(C)CC(C)(C)N3C(=O)C2=O (configuration not stated)	-0.2	16.7
O=C(CN1CCN(c2ccccn2)CC1)Nc1ccc(Cl)c(C(F)(F)F)c1	-3.4	31.0
Cc1ccccc1/C=C1/N=C(c2ccco2)OC1=O	-2.7	9.0
CC(C)(C)NC(=O)COc1cccc2c1OC(C)(C)C2	-1.8	-4.7
CC(=O)Oc1cc(C(=O)N(c2ccc(C)cc2)C2C=CS(=O)(=O)C2)cc(OC(C)=O)c1OC(C)=O (configuration not stated)	90.1*	96.1*
CCOc1ccccc1NC(=O)CN(c1ccc(OC)c(OC)c1)S(=O)(=O)c1ccccc1	-2.5	11.9
O=C(NCC1CC(=O)N(c2ccc(Cl)cc2)C1)c1c(F)cccc1F (configuration not stated)	-19.9	-8.4
CNC(=O)C1CN(C(=O)c2ccc(OC)c(OC)c2)CC12CCCC2 (configuration not stated)	-0.5	0.3
CC(C)(C)C1CCc2onc(C(=O)Nc3cc(Cl)ccc3O)c2C1 (configuration not stated)	-5.2	61.4*
CCN(CC)Cc1c(O)ccc2c1OC(=Cc1cccc(Cl)c1)C2=O	-2.2	53.3*
Cc1nc2cc(NC(=O)Cc3csc(NC(=O)C4CCCC4)n3)ccc2s1	-9.8	-18.3
CCOc1ccc2nc(C)cc(Nc3cc(Cl)ccc3OC)c2c1	-3.9	27.0
CCCSc1nc(N2CCOCC2)c2c(c1C#N)CC(C)(C)OC2	1.5	-7.0
CCc1ccc(NC(=O)C2CCCN(c3ncnc4c3nc3n4CCCCC3)C2)cc1 (configuration not stated)	0.9	3.4
COc1ccc(C2=NN3C(C2)c2cc(OC)ccc2OC32CCCCC2)cc1 (configuration not stated)	-17.3	60.0*
Oc1c(Cl)cc(Cl)cc1CNc1cccc(F)c1	-2.2	96.0*
COc1cc(C=CC(=O)c2ccccc2)ccc1OC(=O)c1cccc([N+](=O)[O-])c1	-0.8	2.9
N#Cc1c(-c2ccccc2)cc(-c2ccco2)c(C#N)c1N	8.6	55.3*
SMILES	Pf apPOL inh	mHTT CaM bind
O=C(NCc1ccc(F)cc1Cl)C1CCCN(c2nccc3sccc23)C1 (configuration not stated)	4.9	-0.6
COc1ccc(/C=C2\SC(=O)N(CN3CCCCC3)C2=O)c(OC)c1	-8.8	6.0
CCOc1ccc(Nc2c3ccccc3nc3ccccc23)cc1	-6.2	63.4*
CC(=O)Nc1ccc(-c2noc(C3CCN(C(=O)c4ccoc4)CC3)n2)cc1	-7.0	-0.4
Cc1ccc(CC(=O)N2CCCC2c2nc(-c3ccccc3)n[nH]2)cc1 (configuration not stated)	3.4	-8.3
COc1ccc(-c2cc3nc4c(c(=O)n3[nH]2)CN(C(=O)c2n[nH]c3ccccc23)CC4)cc1	16.6	28.4
COc1cc(CN2CCc3nc(Nc4ccccc4)ncc3C2)ccc1OC(C)C	-0.6	57.2*
CCN1CCC2(CC1)N=C(c1ccccc1O)CC(c1ccccc1O)N2 (configuration not stated)	-2.7	35.3
CN(C(=O)Cc1c(C(=O)O)[nH]c2ccc(Cl)cc12)c1ccc(Br)cc1	0.6	10.0
COc1cc(SC)ccc1C(=O)n1nnc2ccccc21	-7.8	91.0*
C(=Nc1cccnc1)c1c[nH]c2ccccc12	/	16.4
CCN(CC)c1ccc(/C=C2/C(=O)N(c3ccc(Cl)c(C(=O)O)c3)N=C2C)cc1	-2.2	59.0*
CCOc1ccc(C(=O)Nc2ccccc2I)cc1	6.5	-8.0
Cc1cccc(NC(=O)CN2CCC3(CC2)N=C(c2cccc(F)c2)C(=O)N3)c1	4.8	8.1
